The values below come from PubChem BioAssay (Tox21).

SMILES strings stand for the structures. Records with an inconclusive call do not appear. Calls of active or inactive are those of the source. Unless noted, calls follow the shape of the dose curve; as a rule, active = well fitted curve in the direction sought with a large enough effect in the repeat runs; inconclusive = weak or mixed curves; inactive = no such curve, though single readings can be large; an effect the other way counts as inactive or inconclusive.

Test [1] concerns the target Peroxisome proliferator-activated receptor gamma (Homo sapiens) (UniProt P37231). Put plainly: qHTS assay to identify small molecule agonists of the peroxisome proliferator-activated receptor gamma (PPARg) signaling pathway (AID 743094; active = well fitted activation curve with a large enough effect in the signal ratio in the repeat runs, not every such curve was filed as active; the % refers to the signal ratio). The method in brief: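 HEK293H PPARg-bla cells, 5 h settle at 37C/5% CO2; compound (DMSO) 17 h, 37C; B/G FRET substrate 1 h RT; fluorescence intensity read-out. qHTS format.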

The target is the same in test [2]. Put plainly: qHTS assay to identify small molecule antagonists of the peroxisome proliferator-activated receptor gamma (PPARg) signaling pathway (AID 743191; calls by dose curve; also: series mostly up to about 63 µM; nearly all actives have a fitted effect of over 30% in size). The procedure, abridged: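 GeneBLAzer PPARg UAS-bla HEK293H cells carrying a UAS-driven beta-lactamase reporter were plated at 3000 cells/well, preincubated 5 h at 37C, then given compound for 17 h at 37C; LiveBLAzer B/G FRET substrate was read after 1 h at room temperature.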

The nature of test [3]: qHTS assay to identify small molecule antagonists of the peroxisome proliferator-activated receptor gamma (PPARg) signaling pathway - cell viability counter screen (AID 743194). Also: nearly all actives have a fitted effect of over 55% in size. Also: potency is read from the fitted curve at half-maximal effect. The method in brief: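 PPARg-UAS-bla HEK293H cells were plated, rested 5 h at 37 C, then treated with compounds plus rosiglitazone (50 nM final) for 17 h at 37 C; viability was then read by CellTiter-Glo luminescence after 30 min at room temperature.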

Test [4] in a line: qHTS assay for small molecule agonists of the antioxidant response element (ARE) signaling pathway (AID 743202; active = well fitted activation curve with a large enough effect in the signal ratio in the repeat runs, not every such curve was filed as active; the % refers to the signal ratio). The method in brief: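 Following a 16 h, 37 C exposure of reporter HepG2 cells (ARE-driven beta-lactamase, 2,000 cells/well) to compounds, FRET substrate was applied for 2 h at room temperature and fluorescence intensity recorded.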
Test [5] can be described thus: qHTS assay for small molecule agonists of the antioxidant response element (ARE) signaling pathway - cell viability counter screen (AID 743203; calls by dose curve; also: nearly all actives have a fitted effect of over 55% in size). The procedure, abridged:
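Luminescence read-out (CellTiter-Glo, 30 min at room temperature) measured cell viability in the same wells as the ARE beta-lactamase reporter. HepG2 ARE-bla cells were treated with compounds for 16 hrs at 37C/5% CO2.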

Test [6] can be described thus: qHTS assay for small molecule activators of the heat shock response signaling pathway - cell viability counter screen (AID 743209). Also: nearly all actives have a fitted effect of over 50% in size. Also: potency is read from the fitted curve at half-maximal effect. The procedure, abridged:
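HSE-bla HeLa; 1500 cells/well; overnight 37 C, 5% CO2; compound 5 h 37 C; LiveBLAzer B/G substrate 2.5 h RT; CellTiter-Glo 30 min RT; luminescence.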

Test [7] is described as follows: qHTS assay to identify small molecule agonists of the peroxisome proliferator-activated receptor delta (PPARd) signaling pathway - cell viability counter screen (AID 743211). Also: nearly all actives have a fitted effect of over 55% in size. Also: potency is read from the fitted curve at half-maximal effect. The method in brief:
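Viability of GeneBLAzer PPARd UAS-bla HEK293H cells was assessed after 17 h compound incubation at 37C, using CellTiter-Glo reagent added after the reporter read and luminescence recorded 30 min later.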

For test [8], the target named is Peroxisome proliferator-activated receptor delta (Homo sapiens) (UniProt Q03181). Put plainly: qHTS assay to identify small molecule agonists of the peroxisome proliferator-activated receptor delta (PPARd) signaling pathway (AID 743212; calls by dose curve). The method in brief:
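Beta-lactamase reporter read by fluorescence (LiveBLAzer B/G FRET, 2 h, room temperature). Test agents, in DMSO, incubated at 37 C with PPARd-bla HEK293H cells.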

A short description of test [9]: qHTS assay to identify small molecule antagonists of the peroxisome proliferator-activated receptor delta (PPARd) signaling pathway - cell viability counter screen (AID 743213). Also: nearly all actives have a fitted effect of over 50% in size. Also: potency is read from the fitted curve at half-maximal effect. The procedure, abridged: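 Agonist-stimulated (L165041, 300 nM final) HEK293H PPARd UAS-bla cells are exposed to compounds for 17 h at 37 C, and ATP-based luminescence (CellTiter-Glo) from the same wells reports cytotoxicity.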

Test [10] concerns the target Peroxisome proliferator-activated receptor delta (Homo sapiens) (UniProt Q03181). As to the kind of experiment: qHTS assay to identify small molecule antagonists of the peroxisome proliferator-activated receptor delta (PPARd) signaling pathway (AID 743215; active = well fitted inhibition curve with a large enough effect in the signal ratio in the repeat runs, not every such curve was filed as active; the % refers to the signal ratio; also: series mostly up to about 62 µM). The procedure, abridged:
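HEK293H GeneBLAzer PPARd UAS-bla reporter cells; cpd + L165041 300 nM final, 17 h 37 C; LiveBLAzer B/G FRET substrate 2 h RT; fluorescence intensity read-out. Antagonist mode.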

A short description of test [11]: qHTS assay to identify small molecule agonists of the farnesoid-X-receptor (FXR) signaling pathway - cell viability counter screen (AID 743218). Also: nearly all actives have a fitted effect of over 45% in size. Also: potency is read from the fitted curve at half-maximal effect. The procedure, abridged:
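Luminescence from CellTiter-Glo, read after 30 min at RT, reports viability of GeneBLAzer FXR-UAS-bla HEK 293T cells treated 16 h with compounds in the wells used for the beta-lactamase reporter.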

The nature of test [12]: qHTS assay to identify small molecule antagonists of the farnesoid-X-receptor (FXR) signaling pathway - cell viability counter screen (AID 743221; active = well fitted cell-killing curve with a large enough effect in the repeat runs, not every such curve was filed as active; also: nearly all actives have a fitted effect of over 50% in size; also: potency is read from the fitted curve at half-maximal effect). The method in brief: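 Quantitative HTS of the Tox21 10K library run in parallel with the beta-lactamase reporter read. HEK 293T cells carrying a UAS-driven bla reporter got compound and 50 uM CDCA (final) for 16 h; ATP-based luminescence followed.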

Test [13] deals with Vitamin D3 receptor (Homo sapiens) (UniProt P11473). As to the kind of experiment: qHTS assay to identify small molecule agonists of the vitamin D receptor (VDR) signaling pathway (AID 743222; calls by dose curve). The method in brief:
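Beta-lactamase reporter readout (LiveBLAzer B/G FRET, 2 h RT) in VDR-bla cells after 16 h compound treatment at 37C, 5% CO2; cells pre-incubated 4 h before pin transfer of DMSO solutions.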

Test [14] has the same target. Put plainly: qHTS assay to identify small molecule antagonists of the vitamin D receptor (VDR) signaling pathway (AID 743223; active = well fitted inhibition curve with a large enough effect in the signal ratio in the repeat runs, not every such curve was filed as active; the % refers to the signal ratio). The procedure, abridged: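 Fluorescence from LiveBLAzer B/G FRET substrate, read after 2 h at room temperature, reflects beta-lactamase reporter activity in VDR-bla cells treated 16 h at 37C with compounds and agonist 1alpha,25-dihydroxyvitamin D3 (3 nM final).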

The nature of test [15]: qHTS assay to identify small molecule agonists of the vitamin D receptor (VDR) signaling pathway - cell viability counter screen (AID 743224). Also: nearly all actives have a fitted effect of over 50% in size. Also: potency is read from the fitted curve at half-maximal effect. The procedure, abridged: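 Cytotoxicity counter screen: VDR-bla cells, 16 h compound exposure at 37C, 5% CO2; CellTiter-Glo luminescence, 30 min RT, same wells as bla read.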
Test [16] in a line: qHTS assay to identify small molecule that activate the aryl hydrocarbon receptor (AhR) signaling pathway - cell viability counter screen (AID 743086).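 Also: HepG2 liver cells carrying the AhR DRE luciferase reporter; series mostly up to about 70 µM; nearly all actives have a fitted effect of over 45% in size.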 The procedure, abridged:
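HepG2-AhR-luc (HG2L7.5c1) cells, 4000/well, were preincubated 5 h at 37C, exposed to compound in qHTS format for 24 hr at 37C, then given CellTiter-Fluor for 30 min; viability was read as fluorescence in the reporter wells.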

A short description of test [17]: qHTS assay for small molecule activators of the heat shock response signaling pathway (AID 743210; active = well fitted activation curve with a large enough effect in the signal ratio in the repeat runs, with a control signal flat, not every such curve was filed as active; the % refers to the signal ratio; also: series mostly up to about 63 µM). The method in brief: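 Heat shock element–beta-lactamase HeLa reporter cells; qHTS with compounds for 5 h at 37 C; detection by FRET substrate fluorescence after 2.5 h at RT.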
For test [18], the target named is Bile acid receptor (Homo sapiens) (UniProt Q96RI1). As to the kind of experiment: qHTS assay to identify small molecule antagonists of the farnesoid-X-receptor (FXR) signaling pathway (AID 743217; active = well fitted inhibition curve with a large enough effect in the signal ratio in the repeat runs, not every such curve was filed as active; the % refers to the signal ratio). The procedure, abridged:
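Read-out: beta-lactamase FRET fluorescence (LiveBLAzer B/G substrate, 2 h, room temperature) in GeneBLAzer FXR-UAS-bla HEK 293T cells. Compounds were co-dosed with 50 uM chenodeoxycholic acid (final) and incubated 16 h at 37 °C.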

Test [19] shares this target. Put plainly: qHTS assay to identify small molecule agonists of the farnesoid-X-receptor (FXR) signaling pathway (AID 743220; active = well fitted activation curve with a large enough effect in the signal ratio in the repeat runs, not every such curve was filed as active; the % refers to the signal ratio). The method in brief:
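FXR-UAS-bla HEK 293T cells carrying a UAS-driven beta-lactamase reporter were plated for 5 h at 37C/5% CO2, then exposed to DMSO-dissolved Tox21 10K compounds for 16 h at 37C. A LiveBLAzer B/G FRET substrate was loaded for 2 h at room temperature before fluorescence reading.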

Chain of Peroxisome proliferator-activated receptor gamma (Homo sapiens) (P37231 whole entry, looked up): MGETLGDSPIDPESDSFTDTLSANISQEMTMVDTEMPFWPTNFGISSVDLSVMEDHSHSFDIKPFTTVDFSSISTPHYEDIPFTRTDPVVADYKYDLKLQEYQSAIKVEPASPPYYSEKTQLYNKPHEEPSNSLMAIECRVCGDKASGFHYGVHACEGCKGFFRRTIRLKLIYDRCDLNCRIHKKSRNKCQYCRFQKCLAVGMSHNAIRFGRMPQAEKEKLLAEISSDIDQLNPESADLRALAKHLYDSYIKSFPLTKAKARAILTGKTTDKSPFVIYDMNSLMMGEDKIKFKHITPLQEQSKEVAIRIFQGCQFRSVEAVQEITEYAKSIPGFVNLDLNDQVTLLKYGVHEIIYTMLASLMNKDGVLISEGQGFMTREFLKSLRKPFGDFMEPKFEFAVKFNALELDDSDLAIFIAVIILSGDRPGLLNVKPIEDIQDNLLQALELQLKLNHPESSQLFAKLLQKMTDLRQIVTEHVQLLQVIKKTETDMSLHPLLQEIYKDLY
Chain of Vitamin D3 receptor (Homo sapiens) (P11473 whole entry, looked up): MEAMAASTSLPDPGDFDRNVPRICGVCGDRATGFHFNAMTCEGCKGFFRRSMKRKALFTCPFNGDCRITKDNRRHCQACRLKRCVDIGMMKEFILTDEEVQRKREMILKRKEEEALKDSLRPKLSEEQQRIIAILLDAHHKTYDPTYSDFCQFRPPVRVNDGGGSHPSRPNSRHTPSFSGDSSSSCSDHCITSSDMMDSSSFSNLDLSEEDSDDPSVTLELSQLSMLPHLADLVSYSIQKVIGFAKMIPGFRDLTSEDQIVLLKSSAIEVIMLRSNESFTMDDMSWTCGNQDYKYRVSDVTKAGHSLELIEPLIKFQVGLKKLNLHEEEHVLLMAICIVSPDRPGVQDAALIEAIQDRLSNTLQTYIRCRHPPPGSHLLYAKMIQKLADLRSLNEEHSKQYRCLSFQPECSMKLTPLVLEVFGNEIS
Chain of Bile acid receptor (Homo sapiens) (Q96RI1 whole entry, looked up): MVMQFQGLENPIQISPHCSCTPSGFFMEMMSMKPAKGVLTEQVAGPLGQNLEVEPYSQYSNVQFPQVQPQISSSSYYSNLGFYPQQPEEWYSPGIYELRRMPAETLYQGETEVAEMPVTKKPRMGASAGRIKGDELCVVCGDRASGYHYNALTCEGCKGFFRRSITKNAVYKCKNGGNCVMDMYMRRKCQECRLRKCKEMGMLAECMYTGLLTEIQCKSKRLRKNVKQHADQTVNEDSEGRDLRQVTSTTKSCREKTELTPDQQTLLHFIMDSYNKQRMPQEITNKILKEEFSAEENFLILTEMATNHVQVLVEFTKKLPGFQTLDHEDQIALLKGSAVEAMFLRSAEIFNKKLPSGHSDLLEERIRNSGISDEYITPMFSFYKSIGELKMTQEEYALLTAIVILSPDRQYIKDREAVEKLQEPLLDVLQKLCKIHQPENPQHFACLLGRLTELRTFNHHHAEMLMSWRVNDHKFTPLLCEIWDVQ
Chain of Peroxisome proliferator-activated receptor delta (Homo sapiens) (Q03181 whole entry, looked up): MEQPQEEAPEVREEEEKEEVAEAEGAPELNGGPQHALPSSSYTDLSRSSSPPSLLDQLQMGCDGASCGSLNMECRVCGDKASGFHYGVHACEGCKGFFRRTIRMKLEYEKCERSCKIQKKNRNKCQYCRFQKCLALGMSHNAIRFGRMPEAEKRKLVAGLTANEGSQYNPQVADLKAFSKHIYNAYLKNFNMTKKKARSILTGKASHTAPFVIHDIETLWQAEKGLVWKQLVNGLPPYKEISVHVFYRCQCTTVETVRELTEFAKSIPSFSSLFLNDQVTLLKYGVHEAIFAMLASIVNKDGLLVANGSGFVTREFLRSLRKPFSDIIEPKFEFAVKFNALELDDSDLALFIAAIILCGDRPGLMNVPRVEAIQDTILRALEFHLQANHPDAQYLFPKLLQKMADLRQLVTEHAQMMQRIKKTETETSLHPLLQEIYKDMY

As to `CN1CC(=O)N2[C@H](c3ccc4c(c3)OCO4)c3[nH]c4ccccc4c3C[C@@H]2C1=O`, the Potency result in test [1], in [2], in test [3], in test [4], in test [5] and in [6] was “inactive” in each case. Further, the Potency entry in test [7], in [8], in test [9], in test [10], in test [11] and in test [12] was “inactive” each time. For the same molecule, the Potency entry in [13], in test [14] and in test [15] was “inactive” throughout.

On to `Cc1cc(=O)c2c(O)c3c(O)cc(=O)c4c3c3c(cc(O)c1c23)C(C)(C)C=4O`, for which the Potency entry in test [16] was “inactive”. The Potency in test [7] was 0.291 µM (active); in test [11], 1.84 µM (active); in test [12] it was 1.84 µM (active); in test [15], 0.731 µM (active).

On to `CCCCN(CCCC)C(C(N)=O)c1ccc(OC)cc1` (centres undefined), for which the Potency entry in test [3], in test [4], in test [5], in test [6], in [17] and in [7] was “inactive” each time. In addition, the Potency result in test [8], in test [9], in test [10], in [11], in test [12] and in [15] was “inactive” throughout.

In the case of `CC(=O)c1cc2ccccc2s1`, the Potency entry in test [4], in test [5], in test [17], in test [7], in [8] and in [9] was “inactive” in each case. For the same molecule, the Potency result in test [18], in test [11], in test [19], in test [12], in test [14] and in test [15] was “inactive” each time.

`C[C@H]1C[C@H](O)c2ccsc2S1(=O)=O`: the Potency result in [3], in test [4], in test [5], in test [6], in test [7] and in test [8] was “inactive” throughout. Besides, the Potency result in test [10], in [11], in [12] and in test [15] was “inactive” throughout.

In the case of `O=C1NCCN1CCO`, the Potency entry in test [16], in test [2], in test [3], in [4], in [5] and in test [17] was “inactive” each time. In addition, the Potency entry in [7], in test [11], in test [12], in test [13], in test [14] and in test [15] was “inactive” each time.

On to `O=c1cc(-c2ccccc2)oc2ccc3ccccc3c12`, for which the Potency result in [16], in [2], in test [10] and in test [13] was “inactive” each time. Moreover, the Potency was 19.5 µM (active) in [3]; 24.5 µM (active) in test [6]; 17.4 µM (active) in test [7]; 13.8 µM (active) in test [9]; 8.71 µM (active) in test [11]; 19.5 µM (active) in test [12]. Besides, the Potency in test [15] is 19.5 µM (active).

Consider `O=C=Nc1cccc(C(F)(F)F)c1`, for which the Potency entry in test [16], in test [5], in [6], in test [8] and in [10] was “inactive” each time.

`CCC(C)COC(C)=O` (centres undefined): the Potency entry in test [16], in [3], in test [5], in test [7], in test [8] and in test [9] was “inactive” throughout. For the same molecule, the Potency entry in [10], in test [18], in test [11], in [19], in test [12] and in [15] was “inactive” in each case.

Consider `O=c1c(O)c(-c2ccc(O)cc2)oc2cc(O)cc(O)c12`, for which the Potency entry in test [16], in [3], in test [4], in test [5], in test [6] and in [7] was “inactive” each time. Also, the Potency entry in test [9], in test [19], in test [12] and in [15] was “inactive” throughout.
